Measurements reported in PubChem BioAssay (NCI).
“And” between values parts separate entries of the source, which are not always exact repeats. Equal values may be shown once. Compounds without any hit were thinned out: in the full panel of roughly 79,000, 15% have a hit. Rule as the data show it: active = growth inhibition above about 70%; inactive = the rest.

Columns and labels:
[1] = NCI Yeast Anticancer Drug Screen. Data for the rad50 strain (AID 155);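 also: 0% = growth of vehicle-only cultures of the same strain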; details: S. cerevisiae rad50 strain growth inhibition, active compounds read high; at 50.0 µM unless noted
Procedure, shortened: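 A DNA repair-deficient yeast mutant serves as the test organism; compound-induced growth inhibition is calculated against vehicle-treated cells.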

[2] = NCI Yeast Anticancer Drug Screen. Data for the mec2-1 strain (AID 157); details: S. cerevisiae mec2-1 strain, active compounds read high; at 50.0 µM unless noted
Procedure, shortened: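 Cells of the genetically defined mec2-1 yeast strain are incubated with test compound. Inhibition of growth is calculated against vehicle-treated controls.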

[3] = NCI Yeast Anticancer Drug Screen. Data for the sgs1 mgt1 strain (AID 161);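 also: 0% = growth of cultures given vehicle only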; details: S. cerevisiae sgs1 mgt1 strain, active compounds read high; at 50.0 µM unless noted
Procedure, shortened: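 Mutant yeast exposed to compound; growth scored against vehicle-only wells.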

[4] = NCI Yeast Anticancer Drug Screen. Data for the cln2 rad14 strain (AID 165);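 also: 0% = growth equal to vehicle treated cultures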; details: S. cerevisiae cln2 rad14 strain, active compounds read high; at 50.0 µM unless noted
Procedure, shortened: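 The screen exposed genetically defined yeast (cln2 rad14) to test compounds and scored growth inhibition relative to vehicle-treated controls.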

[5] = NCI Yeast Anticancer Drug Screen. Data for the bub3 strain (AID 167); details: S. cerevisiae bub3 mutant strain, active compounds read high; at 50.0 µM unless noted
Procedure, shortened: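 Inhibition values come from growth of compound-treated mutant yeast normalised to vehicle-treated controls.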

[6] = NCI Yeast Anticancer Drug Screen. Data for the mlh1 rad18 strain (AID 175); details: S. cerevisiae mlh1 rad18 strain growth inhibition, active compounds read high; at 50.0 µM unless noted
Procedure, shortened: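 Compound-treated yeast growth, normalised to vehicle controls. Strain bears defined DNA repair mutations.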

Measured: growth inhibition

COc1cc2c(cc1OC)C1Cc3ccccc3CCN1CC2 (stereo unspecified)
inactive: [1] -23.4% | [2] -7.1% | [3] -16.8% | [4] -23.8% | [5] -9.95% | [6] -19.4%

Cn1cnc2[nH]c(=O)[nH]c(=O)c21
inactive: [1] 3.9% | [2] 12.9% | [3] -8.95% | [4] 1.95% | [5] 8.85% | [6] -0.75%

COc1ccc(C2=C(N)c3ncccc3C2=O)cc1
inactive: [1] 5.55% | [2] -5.05% | [3] 7.4% | [4] 4.65% | [5] 19.9% | [6] -70.3%

COc1ccc(C(CC(=O)C(C)(C)CN2CCCCC2)SCCS(=O)(=O)O)cc1 (stereo unspecified)
inactive: [1] -2.75% | [2] -4.9% | [3] -3.15% | [4] 2.85% | [5] -1.6% | [6] 4.15%

COc1ccccc1NC(=O)Oc1c(C(C)C)cccc1C(C)C
inactive: [1] -5.35% | [2] 5.75% | [3] -3.7% | [4] -1.1% | [5] 20% | [6] -17.4%

O=c1oc2ccccc2cc1O
inactive: [1] -12.2% | [2] -4.5% | [3] -6% | [4] -28.9% | [5] -18.3% | [6] 27.1%

NC(=S)N/N=C1/CN(c2ccc(Cl)c(Cl)c2)CC(=O)C1c1nc2ccccc2s1 (stereo unspecified)
inactive: [1] 49.1% | [2] 28.6% | [3] 53% | [4] 26.1% | [5] -0.65% | [6] 52.2%

C/C=C1\CC2C=CC1C2 (stereo unspecified) (tested in a mixture with another compound)
inactive: [1] 5.35% | [2] -15.4% | [3] 3.25% | [4] 0.5% | [5] 11.6% | [6] 8.15%

N#C/C(=C\c1ccco1)C1CCC([N+](=O)[O-])CC1 (stereo unspecified)
inactive: [1] -5.05% | [2] -1.5% | [3] 4.35% | [4] -101% | [5] 2.85% | [6] -4.85%

COc1cc(/C=C/C(=O)O)ccc1O
inactive: [1] -6.1% | [2] -17.1% | [3] 16.1% | [4] -48% | [5] -12.3% | [6] 17.6%

CCOC(=O)c1c(-c2ccc([N+](=O)[O-])cc2)cn(-c2ccc(OC)cc2)c1C
inactive: [1] 13.2% | [2] 7.1% | [3] 12.4% | [4] 4.35% | [5] -0.65% | [6] 1%

CN(C)N=Nc1ccc(S(C)(=O)=O)cc1
inactive: [1] 4.9% | [2] 0.6% | [3] 1.5% | [4] -22.1% | [5] 10.1% | [6] 8.1%

COCC(Br)C(OC)OC (stereo unspecified)
inactive: [1] 37.5% | [2] 9.1% | [3] 58.9% | [4] -1.05% | [5] 5.75% | [6] 68.3%

c1ccc(CNCCNCc2ccccc2)cc1
inactive: [1] 0.3% and 58.3% | [2] 4.75% and -16.4% | [3] 14.4% and 50.9% | [4] -56.7% and -11.3% | [5] -11.7% and 0.05% | [6] -5.35% and 46%

C[C@]12CCC(=O)C=C1CC[C@@H]1[C@@H]2C(=O)C[C@]2(C)/C(=C\C(=O)O)CC[C@@H]12
inactive: [1] -1% | [2] -19.1% | [3] 5.7% | [4] -48.1% | [5] -4.5% | [6] 2.55%

O=CNc1nc[nH]c1-c1noc(=O)[nH]1
inactive: [1] -2.75% | [2] -9.5% | [3] -3.5% | [4] -23.9% | [5] -10.8% | [6] -6.8%

CC(=O)c1c(C)cc2cc(C)cc(O)c2c1O
inactive: [1] 30.9% | [2] 17.9% | [3] 1.4% | [4] 0.6% | [5] 0.4% | [6] 29.9%

CC1(C)OC(=O)N=C1c1ccccc1Cl
inactive: [1] -18.1% | [2] -18.4% | [3] -11.3% | [4] -11.4% | [5] -15.6% | [6] 7.65%

CC1(C)OC2OC3C(Br)C(=O)OC3C2O1 (stereo unspecified)
inactive: [1] 14.8% | [2] -8.45% | [3] 24.7% | [4] 9.65% | [5] 24.1% | [6] 26.2%

O=S(=O)(O)c1cc(S(=O)(=O)O)c2cc(O)ccc2c1
inactive: [1] 0.6% | [2] 3.35% | [3] 13.4% | [4] -18.6% | [5] 5.35% | [6] 28.4%

CCC(C)C(NC(=O)Cc1ccccc1)C(=O)O (stereo unspecified)
inactive: [1] 4.55% | [2] -9.45% | [3] -4.1% | [4] -23.2% | [5] 8.95% | [6] 5.75%
